From PubChem BioAssay (EPA / NIEHS)
Activity calls are given as the source filed them. The calls were made as follows: active = hit-call score of the fitted dose curve at least 0.9, where 1 is the maximum; inactive = score below 0.9.

Assays:
[1] = ATG_CRE_CIS: Attagene CIS-FACTORIAL HepG2 Assay for human cAMP Responsive Element (CRE) binding protein 3 (AID 2282926); settings: HepG2 CRE cis-reporter, Attagene multiplexed mRNA; actives raise or lower the signal
Outline: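 Multiplexed transcription-unit reporters transfected into HepG2; 24 h dosing; RT-PCR/capillary electrophoresis fluorescence read-out; bidirectional fit vs DMSO.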

[2] = molecular target: CCAAT/enhancer-binding protein beta (Homo sapiens) (UniProt P17676); assay: ATG_C_EBP_CIS: Attagene CIS-FACTORIAL HepG2 Assay for human CCAAT/Enhancer Binding Protein (C/EBP) beta (AID 2282927); settings: HepG2 Attagene cis-factorial transcription factor reporter; actives raise or lower the signal
Chain of CCAAT/enhancer-binding protein beta (Homo sapiens) (P17676 whole entry, looked up): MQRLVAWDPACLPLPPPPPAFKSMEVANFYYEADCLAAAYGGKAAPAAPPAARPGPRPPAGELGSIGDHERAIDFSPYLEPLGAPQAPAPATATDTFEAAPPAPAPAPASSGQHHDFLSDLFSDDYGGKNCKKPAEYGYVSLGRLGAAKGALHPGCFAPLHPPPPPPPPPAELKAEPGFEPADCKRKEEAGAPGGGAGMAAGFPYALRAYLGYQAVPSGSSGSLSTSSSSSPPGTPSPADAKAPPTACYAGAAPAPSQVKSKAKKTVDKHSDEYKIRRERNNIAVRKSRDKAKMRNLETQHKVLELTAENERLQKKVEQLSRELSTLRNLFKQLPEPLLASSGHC
Outline: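 HepG2, transient MRTU transfection, 24 h treatment. RT-PCR plus CE fluorescence; DMSO negative control, bidirectional fit.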

[3] = ATG_CMV_CIS: Attagene CIS-FACTORIAL HepG2 Assay for human CMV (Internal Marker) (AID 2282928); settings: HepG2 CMV promoter reporter, transcription factor profiling; actives raise or lower the signal;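 also: endpoint acts as a background internal control marker rather than a target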
Outline: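 Cell system: HepG2, transiently transfected multiple reporter units under cis promoters. Exposure: 24 h. Detection: RT-PCR, FAM labeling, HpaI digestion, capillary electrophoresis. Analysis: bidirectional, DMSO baseline.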

[4] = ATG_DR4_LXR_CIS: Attagene CIS-FACTORIAL HepG2 Assay for human Liver X Receptor (LXR), DR4 submotif (AID 2282929); settings: HepG2 Attagene DR4 cis-reporter, mRNA transcription; actives raise or lower the signal
Outline: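 HepG2 cells transiently transfected with cis-promoter-driven multiplexed reporter units (DR4 element) were dosed for 24 h. Reporter mRNA was quantified by RT-PCR, fluorescent primer extension, HpaI digestion and capillary electrophoresis; bidirectional fitting versus DMSO baseline.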

[5] = molecular target: Aryl hydrocarbon receptor (Homo sapiens) (UniProt P35869); assay: ATG_Ahr_CIS: Attagene CIS-FACTORIAL HepG2 Assay for human Aryl Hydrocarbon Receptor (Ahr) (AID 2282930); settings: HepG2 AhR cis-factorial reporter transcription; actives raise or lower the signal
Chain of Aryl hydrocarbon receptor (Homo sapiens) (P35869 whole entry, looked up): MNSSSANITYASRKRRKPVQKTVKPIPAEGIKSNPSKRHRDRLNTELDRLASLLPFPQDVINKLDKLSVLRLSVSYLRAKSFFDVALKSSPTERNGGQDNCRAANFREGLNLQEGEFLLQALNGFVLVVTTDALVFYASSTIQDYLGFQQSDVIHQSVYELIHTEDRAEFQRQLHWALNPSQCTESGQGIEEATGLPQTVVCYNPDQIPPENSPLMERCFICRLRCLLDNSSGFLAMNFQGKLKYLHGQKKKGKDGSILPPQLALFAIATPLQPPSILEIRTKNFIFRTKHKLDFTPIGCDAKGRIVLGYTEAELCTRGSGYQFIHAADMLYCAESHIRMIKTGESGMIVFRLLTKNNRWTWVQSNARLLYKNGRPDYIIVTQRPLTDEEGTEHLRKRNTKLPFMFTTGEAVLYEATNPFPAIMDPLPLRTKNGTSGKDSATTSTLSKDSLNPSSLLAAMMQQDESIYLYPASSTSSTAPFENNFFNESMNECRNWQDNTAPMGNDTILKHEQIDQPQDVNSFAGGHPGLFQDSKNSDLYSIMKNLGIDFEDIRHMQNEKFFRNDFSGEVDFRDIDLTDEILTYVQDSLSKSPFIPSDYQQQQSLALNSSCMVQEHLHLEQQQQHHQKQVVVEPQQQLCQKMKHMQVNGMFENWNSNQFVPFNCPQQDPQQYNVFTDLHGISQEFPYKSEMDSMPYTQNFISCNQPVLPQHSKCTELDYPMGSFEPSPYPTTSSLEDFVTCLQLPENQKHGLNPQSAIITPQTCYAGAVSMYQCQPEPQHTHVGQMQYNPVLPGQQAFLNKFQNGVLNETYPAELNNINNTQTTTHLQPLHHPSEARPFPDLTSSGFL
Outline: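 Endogenous factor activity is tracked through cis-promoter reporter units transfected into HepG2 cells. Transcript levels at 24 h are read by fluorescent RT-PCR and capillary electrophoresis, with activity in either direction scored relative to DMSO.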

[6] = ATG_AP_1_CIS: Attagene CIS-FACTORIAL HepG2 Assay for human Activator Protein 1 (AP-1) (AID 2282931); settings: HepG2 Attagene cis-factorial AP-1 reporter mRNA; actives raise or lower the signal
Outline: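 HepG2 cells transiently transfected with cis-element-driven multiplex reporter units; 24 h compound exposure. Reporter mRNA quantified by RT-PCR, FAM-labelled fragments resolved by capillary electrophoresis; bidirectional fit versus DMSO baseline.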

[7] = ATG_AP_2_CIS: Attagene CIS-FACTORIAL HepG2 Assay for human Activator Protein 2 (AP-2) (AID 2282932); settings: HepG2 AP-2 cis-reporter, Attagene transcription factor profiling; actives raise or lower the signal
Outline: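 HepG2 cells transiently transfected with cis-element reporter units and exposed for 24 h. Reporter mRNA measured by RT-PCR, FAM labelling, HpaI digestion and capillary electrophoresis. Changes in either direction fitted relative to DMSO.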

[8] = ATG_BRE_CIS: Attagene CIS-FACTORIAL HepG2 Assay for human Bone Morphogenetic Protein (BMP) Response Element (BRE) (AID 2282933); settings: HepG2 BMP response element reporter, Attagene transcription factor profiling; actives raise or lower the signal
Outline: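 Fluorescence-labelled reporter cDNA fragments, separated by capillary electrophoresis, gave the signal for this component of a 52-readout multiplex. HepG2 cells were transfected, exposed to chemicals for 24 h, and compared with DMSO using bidirectional fitting.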

[9] = molecular target: Retinoic acid receptor alpha (Homo sapiens) (UniProt P10276); assay: ATG_DR5_RAR_CIS: Attagene CIS-FACTORIAL HepG2 Assay for human Retinoic Acid Receptor Alpha (RARE), DR5 submotif (AID 2282934); settings: HepG2 Attagene cis-factorial RARE DR5 reporter, mRNA; actives raise or lower the signal;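 as to AC50: reporter responds to endogenous RAR alpha beta and gamma in HepG2 not RARA alone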
Chain of Retinoic acid receptor alpha (Homo sapiens) (P10276 whole entry, looked up): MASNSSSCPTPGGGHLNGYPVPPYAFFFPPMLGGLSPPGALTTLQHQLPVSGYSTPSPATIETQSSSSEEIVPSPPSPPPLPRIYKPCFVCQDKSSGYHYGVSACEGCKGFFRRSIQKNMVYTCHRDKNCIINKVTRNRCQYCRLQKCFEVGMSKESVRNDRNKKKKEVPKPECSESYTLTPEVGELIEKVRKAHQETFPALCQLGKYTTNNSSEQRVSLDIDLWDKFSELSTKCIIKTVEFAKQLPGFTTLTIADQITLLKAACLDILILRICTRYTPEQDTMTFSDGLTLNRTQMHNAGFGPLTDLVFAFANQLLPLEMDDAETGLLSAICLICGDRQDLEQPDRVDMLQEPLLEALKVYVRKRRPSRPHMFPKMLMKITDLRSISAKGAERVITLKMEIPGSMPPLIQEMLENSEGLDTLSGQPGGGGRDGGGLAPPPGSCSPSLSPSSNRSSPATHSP
Outline: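 After 24 h of chemical exposure, transiently transfected HepG2 cells were lysed for total RNA; the DR5-regulated reporter transcript was quantified via RT-PCR and capillary electrophoresis, with activity fitted bidirectionally against DMSO.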

[10] = molecular target: Transcription factor E2F1 (Homo sapiens) (UniProt Q01094); assay: ATG_E2F_CIS: Attagene CIS-FACTORIAL HepG2 Assay for human E2F Transcription Factor 1 (AID 2282935); settings: HepG2 Attagene cis-reporter, E2F reporter RNA transcripts; actives raise or lower the signal
Chain of Transcription factor E2F1 (Homo sapiens) (Q01094 whole entry, looked up): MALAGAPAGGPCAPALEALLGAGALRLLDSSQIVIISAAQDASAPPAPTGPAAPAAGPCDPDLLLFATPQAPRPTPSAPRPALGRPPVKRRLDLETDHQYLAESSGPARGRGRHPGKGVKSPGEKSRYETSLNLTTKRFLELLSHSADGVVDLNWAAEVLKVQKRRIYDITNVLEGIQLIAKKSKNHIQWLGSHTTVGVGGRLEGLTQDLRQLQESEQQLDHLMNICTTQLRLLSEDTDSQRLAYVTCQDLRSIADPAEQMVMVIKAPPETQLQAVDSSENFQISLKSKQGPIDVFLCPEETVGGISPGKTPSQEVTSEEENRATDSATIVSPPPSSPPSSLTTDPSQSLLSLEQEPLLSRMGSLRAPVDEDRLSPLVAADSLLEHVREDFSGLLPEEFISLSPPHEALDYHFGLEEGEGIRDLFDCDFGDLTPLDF
Outline: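 Endogenous E2F1 activity read through cis-promoter reporter units transfected into HepG2. After 24 h compound treatment, reporter mRNA measured by RT-PCR, HpaI digestion and capillary electrophoresis. Bidirectional fit versus DMSO.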

[11] = ATG_E_Box_CIS: Attagene CIS-FACTORIAL HepG2 Assay for human Enhancer Box (E-box) (AID 2282936); settings: HepG2 E-box cis-reporter transcription, actives raise or lower the signal
Outline: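 HepG2 cells transiently transfected with multiplexed cis-element reporter units, dosed 24 h; reporter mRNA quantified by RT-PCR, 6-FAM labelling, HpaI digestion and capillary electrophoresis. E-box (USF1) signal fitted bidirectionally vs DMSO.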

[12] = ATG_M_61_CIS: Attagene CIS-FACTORIAL HepG2 Assay for M61 Transcription Factor (Internal Marker) (AID 2282937); settings: HepG2 Attagene CIS-FACTORIAL M61 internal marker reporter; actives raise or lower the signal
Outline: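 HepG2 cells transiently transfected with cis-element-driven multiple reporter transcription units, dosed for 24 h. Reporter mRNA measured by RT-PCR, 6-FAM primer-extension labelling, HpaI digestion and capillary electrophoresis; bidirectional fit versus DMSO baseline.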

[13] = ATG_EGR_CIS: Attagene CIS-FACTORIAL HepG2 Assay for human Early Growth Response 1 (EGR1) (AID 2282938); settings: HepG2 Attagene CIS-FACTORIAL EGR reporter mRNA; actives raise or lower the signal
Outline: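 HepG2 cells transiently transfected with cis-promoter-driven multiplexed reporter transcription units; reporter mRNA measured 24 h after compound dosing by RT-PCR, 6-FAM primer extension, HpaI digestion and capillary electrophoresis. Bidirectional fit versus DMSO baseline.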

[14] = ATG_M_19_CIS: Attagene CIS-FACTORIAL HepG2 Assay for M19 Transcription Factor (Internal Marker) (AID 2282939); settings: HepG2 Attagene CIS-FACTORIAL M19 internal marker reporter; actives raise or lower the signal
Outline: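 HepG2, MRTU transient transfection, 24 h dosing. Total RNA → RT-PCR → 6-FAM primer extension → HpaI digest → CE fluorescence. Bidirectional curve fit, DMSO negative control.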

[15] = ATG_ERE_CIS: Attagene CIS-FACTORIAL HepG2 Assay for Estrogen Response Element (ERE) (AID 2282940); settings: HepG2 ERE cis-reporter, Attagene RNA transcript; actives raise or lower the signal
Outline: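 After a 24 h chemical treatment, RNA from reporter-transfected HepG2 cells is reverse-transcribed, PCR-amplified and fluorescently labelled. Fragments separated by capillary electrophoresis give reporter signal; DMSO serves as negative control.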

[16] = ATG_Ets_CIS: Attagene CIS-FACTORIAL HepG2 Assay for human Erythroblast Transformation Specific (ETS) (AID 2282941); settings: HepG2 ETS cis-reporter transcription, actives raise or lower the signal
Outline: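 After transient cis-reporter transfection, HepG2 cells receive test chemical for 24 h. Reporter mRNA levels, measured by RT-PCR and capillary electrophoresis fluorescence, are analysed bidirectionally relative to the DMSO baseline.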

[17] = molecular target: Hepatocyte nuclear factor 3-beta (Homo sapiens) (UniProt Q9Y261); assay: ATG_FoxA2_CIS: Attagene CIS-FACTORIAL HepG2 Assay for human Forkhead box A2 (FOXA2) (AID 2282942); settings: HepG2 cis-reporter transcription factor activity, 24 h; actives raise or lower the signal
Chain of Hepatocyte nuclear factor 3-beta (Homo sapiens) (Q9Y261 whole entry, looked up): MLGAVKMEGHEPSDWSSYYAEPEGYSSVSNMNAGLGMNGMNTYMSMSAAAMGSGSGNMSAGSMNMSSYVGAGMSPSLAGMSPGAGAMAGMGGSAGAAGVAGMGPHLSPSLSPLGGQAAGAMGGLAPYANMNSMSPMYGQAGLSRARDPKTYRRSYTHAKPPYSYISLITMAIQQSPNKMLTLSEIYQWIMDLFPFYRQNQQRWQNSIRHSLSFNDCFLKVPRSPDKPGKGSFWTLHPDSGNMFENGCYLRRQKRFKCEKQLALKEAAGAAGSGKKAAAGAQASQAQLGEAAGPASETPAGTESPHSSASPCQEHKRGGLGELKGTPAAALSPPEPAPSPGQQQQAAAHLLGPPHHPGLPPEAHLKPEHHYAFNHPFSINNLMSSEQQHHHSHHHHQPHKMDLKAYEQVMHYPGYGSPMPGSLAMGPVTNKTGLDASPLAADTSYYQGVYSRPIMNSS
Outline: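 HepG2 cells transiently transfected with multiple cis-regulated reporter transcription units, dosed for 24 h. Reporter mRNA measured by RT-PCR, 6-FAM labelling, HpaI digestion and capillary electrophoresis; bidirectional fitting against DMSO baseline.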

[18] = ATG_FoxO_CIS: Attagene CIS-FACTORIAL HepG2 Assay for human Forkhead box O (FoxO) (AID 2282943); settings: HepG2 Attagene cis-reporter, FoxO element, mRNA; actives raise or lower the signal
Outline: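 Transfected HepG2 reporter cells exposed to test chemical for 24 h; reporter RNA measured by reverse transcription, PCR and fluorescent capillary electrophoresis; curves fitted for increases and decreases against DMSO.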

[19] = ATG_GATA_CIS: Attagene CIS-FACTORIAL HepG2 Assay for human GATA Binding Protein (AID 2282944); settings: HepG2 GATA cis-element reporter, Attagene multiplex mRNA; actives raise or lower the signal
Outline: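 Cells: HepG2, transiently transfected with cis-regulated reporter transcription units. Exposure: 24 h. Detection: RT-PCR plus capillary electrophoresis of FAM-labeled fragments. Analysis: bidirectional, DMSO as baseline.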

[20] = ATG_GLI_CIS: Attagene CIS-FACTORIAL HepG2 Assay for human Zinc Finger Protein GLI1 (AID 2282945); settings: HepG2, Attagene cis-factorial reporter mRNA, GLI element; actives raise or lower the signal
Outline: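 Transiently transfected HepG2 cells report endogenous transcription factor activity via cis-element-driven reporter units. After 24 h compound exposure, reporter mRNA was measured by RT-PCR with capillary electrophoresis; bidirectional fitting against DMSO baseline.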

Measured: AC50

C=CC(=C)CCC=C(C)C
active: [5] 67.1 µM
inactive: all other assays above

NC(=O)NO
active: [5] 100 µM
not listed: [15]
inactive: all other assays above

Nc1nc2ncc(CNc3ccc(C(=O)N[C@@H](CCC(=O)O)C(=O)O)cc3)nc2c(=O)[nH]1
not listed: [15]
inactive: all other assays above

CC1=CC(=O)CC(C)(C)C1
not listed: [15]
inactive: all other assays above

Nc1ccc(Nc2ccccc2)cc1
active: [3] 36.7 µM | [15] 35.1 µM
inactive: all other assays above

O=C(O)c1cccc(Oc2ccccc2)c1
inactive: all assays above

O=C(O)c1cc(N=Nc2ccc(S(=O)(=O)Nc3ccccn3)cc2)ccc1O
not listed: [15]
inactive: all other assays above

CCNc1ccccc1
not listed: [15]
inactive: all other assays above

O=C(NS(=O)(=O)/C=C/c1ccccc1)c1ccc(F)cc1Cl
inactive: all assays above

O=c1[nH]c2ccc(S(=O)CCN3CCC(Cc4ccc(F)cc4)CC3)cc2o1 (configuration not stated)
active: [4] 173 µM | [8] 100 µM | [13] 121 µM
inactive: all other assays above

CCOCCO
not listed: [15]
inactive: all other assays above

CNS(=O)(=O)c1cc(C(=O)N2CCC(CCN3C4CCC3CC(n3c(C)nc5ccccc53)C4)(c3cccc(F)c3)CC2)c(Cl)cc1F (configuration not stated)
active: [4] 7.55 µM
not listed: [15]
inactive: all other assays above

C=CCCCCCCCCC(=O)O
inactive: all assays above

O=C1OC(=O)C2C3C=CC(C3)C12 (configuration not stated)
not listed: [15]
inactive: all other assays above

Cn1c(=O)cc(Oc2ccc(F)cc2F)c2cnc(NCC(C)(C)O)nc21
not listed: [9]
inactive: all other assays above

O=C1CCCCCN1
not listed: [15]
inactive: all other assays above

COCCOCCOCCOC
not listed: [15]
inactive: all other assays above

CCOC(=O)c1ccc(C2CCC(NC[C@H](O)COc3ccc(O)c(NS(C)(=O)=O)c3)CC2)cc1 (some centres not stated)
active: [1] 51.8 µM | [2] 51.1 µM | [4] 60 µM | [6] 51.5 µM | [9] 51.4 µM | [13] 56.8 µM | [18] 53.5 µM | [19] 48.8 µM | [20] 59.6 µM
not listed: [15]
inactive: all other assays above

CC(C)=CCCC(C)CCO (configuration not stated)
active: [15] 65.7 µM
inactive: all other assays above

COC(=O)c1c(Cl)c(Cl)c(C(=O)OC)c(Cl)c1Cl
not listed: [9]
inactive: all other assays above

Cc1ccc(O)cc1
not listed: [15]
inactive: all other assays above

CCc1cc(SCc2sc(-c3ccc(C(F)(F)F)cc3)nc2CN2CCN(c3ccc(OC)cc3)CC2)ccc1OCC(=O)O
active: [4] 3.68 µM | [5] 17.4 µM | [8] 18.2 µM | [10] 1.9 µM | [11] 11 µM | [13] 15.8 µM
not listed: [15]
inactive: all other assays above

CCCC(=O)OCC
inactive: all assays above

C1N2CN3CN1CN(C2)C3
not listed: [15]
inactive: all other assays above

CNCc1ccc(NC(=O)c2c[nH]c3c2C(=O)CCC3)cc1
active: [5] 4.66 µM
not listed: [15]
inactive: all other assays above

Cc1ccc(S(=O)(=O)O)cc1C
inactive: all assays above

On1ccccc1=S
active: [11] 8.78 µM
not listed: [15]
inactive: all other assays above

COc1ccc(-n2nc(C(F)F)cc2-c2ccc(S(C)=O)cc2)cc1 (configuration not stated)
active: [3] 5.24 µM
inactive: all other assays above
